HIV RNase H inh-1 = blocks HIV-1 RNase H cleavage of RNA/DNA duplex; hit rate 1.9% among 65,000; RT-RNase H RNA/DNA duplex cleavage, fluorescence; P04585; inhibition, % at 10 µM; AID 565; in the data active = inhibition above about 50%
HIV RNase H inh-2 = confirmation of HIV-1 reverse transcriptase RNase H inhibitors. shares compounds with HIV RNase H inh-1. Recombinant RT RNase H, fluorescent RNA/DNA duplex cleavage. inhibition, % at 10 µM. hit rate 39% among 1,000. AID 651; in the data active = inhibition above about 48%; inconclusive = no clear call, values can overlap the other calls
Active calls of the source: *; ? = inconclusive. The full list was thinned out, with hits kept by preference.

SMILES	HIV RNase H inh-1	others
CCOc1cc(C2C(C#N)=C(N)SC(N)=C2C#N)ccc1OCCN1CCOCC1	87.0*	HIV RNase H inh-2=84.9*
CCN(CC)C(=O)Cn1nc(-c2ccccc2O)nc1SCC(=O)Nc1ccc(OC)cc1	-4.7
c1ccc(-c2ccc(-c3ccccn3)nn2)nc1	83.4*	HIV RNase H inh-2=76.5*
CCn1c(SCC(=O)n2c(C)c(C)c3ccccc32)nnc1-c1ccco1	2.7
N#CCc1nnc2n1-c1ccccc1CCC2	-6.1
COCCn1c(Sc2ccc(C)cc2)nc2c1c(=O)[nH]c(=O)n2C	-11.8
CN(Cc1ccccc1)C1CC(=O)N(c2ccc(C(=O)O)cc2)C1=O (stereo unspecified)	77.2*	HIV RNase H inh-2=-5.5
Cc1cccc(Nc2n[nH]c(=S)s2)c1C	77.4*	HIV RNase H inh-2=85.2*
CCOC(=O)c1ccc(NC(=O)NC(C)C2CCCO2)cc1 (stereo unspecified)	-9.9
CCOCCCNC(=O)C(C)NS(=O)(=O)c1ccc(C)cc1 (stereo unspecified)	1.9
CCC(=O)N1CCN(c2ccccc2NC(=O)COc2cc(C)ccc2C(C)C)CC1	-1.7
COc1ccc(OC)c(NC(=O)c2cc(-c3cc(Cl)ccc3O)n[nH]2)c1	24.4
COc1ccccc1N1CCN(C(=O)c2cnn3cccnc23)CC1	-2.4
c1ccc(Nc2nc3ccccc3[nH]2)nc1	79.5*	HIV RNase H inh-2=30.8
CC1CCC2(CC1)NC(=O)N(CC(=O)NC(=O)NC1CCCC1)C2=O (stereo unspecified)	10.1
COc1ccc(-n2nc(C(=O)NCc3ccco3)c3c4ccccc4n(C)c3c2=O)cc1Cl	71.2*	HIV RNase H inh-2=8.5
O=S(=O)(Cc1ccccc1)N1CCc2ccccc21	-32.9
C=CCOC(=O)CC(NC(=O)c1ccccc1)c1ccccc1 (stereo unspecified)	-6.0
COc1ccc(-n2c(CNC(=O)c3cc(OC)c(OC)c(OC)c3)n[nH]c2=S)cc1	-1.0
COc1ccccc1N1CCN(C(c2cc3ccc(C)cc3[nH]c2=O)c2nnnn2C2CCCC2)CC1 (stereo unspecified)	14.8
O=C(Nc1ccccc1C(=O)N1CCCC1)c1cccc(S(=O)(=O)N2CCCCC2)c1	-21.3
O=c1[nH]c(=O)n(Cc2ccccc2)c2nc(-c3ccco3)cc(C(F)(F)F)c12	2.9
O=C(COc1ccc(-n2cnnn2)cc1)NCCc1ccc(F)cc1	-0.3
CCOc1ccc(C2C(C#N)=C(N)Oc3cc(C)n(CCN(C)C)c(=O)c32)cc1OCC (stereo unspecified)	11.6
Cc1ccc(N2CCn3c2nc2c3c(=O)n(CCc3ccccc3)c(=O)n2C)cc1	63.9*	HIV RNase H inh-2=46.4
SMILES	HIV RNase H inh-1	others
COc1ccc(NC(=O)c2cc(-c3cc(C)ccc3O)n[nH]2)cc1Cl	50.7*	HIV RNase H inh-2=5.3
CC(=O)N1CCN(CCN=CC2=C(O)CC(c3ccco3)CC2=O)CC1 (stereo unspecified)	-7.1
COc1ccc(OC)c(C2C(C(=O)O)c3ccccc3C(=O)N2C)c1 (stereo unspecified)	65.2*	HIV RNase H inh-2=40.5
c1cnc(Oc2ccc(-c3nnco3)cc2)cn1	-1.2
CCOc1ccc(OCC)c(NC(=O)C2CCCN(S(=O)(=O)c3cnc[nH]3)C2)c1 (stereo unspecified)	-7.7
CC(C)OC(=O)CSc1nnc(-c2ccc(Cl)cc2Cl)o1	1.6
CCOC(=O)c1cnc(SCc2nc(N)nc(Nc3ccc(C)cc3)n2)nc1N	-20.7
CCOc1ccccc1N1CCN(Cc2cccc(OC)c2OC)CC1	3.2
N#CC1=C2SCC(O)(c3ccccc3)N2C(=O)CC1c1ccccc1 (stereo unspecified)	-12.1
Cc1ccc(O)c(C(=O)c2cnc3c(c2)CN(CCC(C)C)C(=O)N3)c1	62.9*	HIV RNase H inh-2=?
CC1(C)Cc2c(sc3nn[nH]c(=O)c23)CO1	35.5
O=C(NCc1nc(-c2ccccc2)no1)c1ccc2c(c1)OCO2	5.9
COc1cccc(NC(=O)Cn2c(SCC(=O)N3CCOCC3)nc3ccccc32)c1	5.1
CCNc1nnc(-c2ccc(C)cc2)o1	17.7
N#CC1=C(N)S[C@H](C(=O)C23CC4CC(CC(C4)C2)C3)[C@H]1c1ccncc1	-1.3
COc1ccc(-c2nnc(SCC(=O)c3cccs3)o2)cc1	-0.1
CCOc1ccc(N2CCCn3c2nc2c3c(=O)n(CCc3ccccc3)c(=O)n2C)cc1	4.4
O=C(c1ccco1)N1CCN(Cc2ccc(Cl)cc2)CC1	-10.3
CC1(C)CC(=O)CC(C)(C)N1OC(=O)c1ccccn1	-3.9
Nc1c(C(=O)NC2CCCCC2)c2nc3ccccc3nc2n1/N=C/c1ccco1	6.1
O=C(Nc1cc(C(F)(F)F)ccc1N1CCCC1)c1cccnc1	43.6
O=C(NCc1ccccc1F)C1CCCN(C(=O)NC2CCCCC2)C1 (stereo unspecified)	-8.4
COc1ccc(C2C(C(=O)O)c3ccccc3C(=O)N2C)cc1Br (stereo unspecified)	-3.2
CCN(CC)C(=O)CSc1nc2ccccc2c(=O)n1CCC(=O)NCc1ccc(F)cc1	-1.0
COc1ccc(C2C(C#N)=C(N)SC(N)=C2C#N)cc1OC	30.4
SMILES	HIV RNase H inh-1	others
Cc1ccc(-c2nc3ccccc3o2)cc1NC(=O)c1ccc2c(c1)OCO2	61.8*	HIV RNase H inh-2=14.0
Cc1nc(=O)c(-c2ccccc2)c(C)n1-c1ccc(O)c(C(=O)O)c1	1.5
CCNC(=O)c1c(N)sc2c1CCCCC2	57.5*
CCOC(=O)CSc1nc2c(c(=O)[nH]c(=O)n2C)n1CCCc1ccccc1	5.6
O=C(c1ccco1)N1CCN(C(=O)c2snc3ccc(Cl)cc23)CC1	86.4*	HIV RNase H inh-2=-3.1
COc1ccccc1S(=O)Cc1ccc(C(=O)NCCc2ccc(Cl)cc2)o1 (stereo unspecified)	-12.3
CC(C)OC(=O)CSc1nc2ncccc2[nH]1	-15.9
Cc1ccc(S(=O)(=O)NC(CC(=O)O)c2ccccc2)cc1 (stereo unspecified)	-6.7
O=S1(=O)CC(O)C(N2CCC(c3ccccc3)CC2)C1 (stereo unspecified)	-5.8
COCCSc1nc2c(c(=O)[nH]c(=O)n2C)n1CCC(C)C	-8.1
CCCCC(=O)NC(Nc1cc(C)ccn1)(C(=O)OCC)C(F)(F)F (stereo unspecified)	-0.7
O=C(OCCNc1ncc(C(F)(F)F)cc1Cl)c1ccc(S(=O)(=O)N2CCOCC2)cc1	-1.6
Fc1ccccc1CSc1nc2ncccc2[nH]1	87.6*	HIV RNase H inh-2=60.4*
COc1ccc(C2=C(O)C(C)N(c3ccccc3)C2=N)cc1OC (stereo unspecified)	-16.2
Cc1cc(Nc2cccc(C)c2C)n2nc(C)nc2n1	-17.3
CCOC(=O)c1sc(NS(=O)(=O)c2ccc(NC(C)=O)cc2)nc1C	3.7
O=C(c1ccco1)N1CCN(C(=O)C2CCCc3c2[nH]c2ccc(Cl)cc32)CC1 (stereo unspecified)	17.7
Cc1ccc(S(=O)(=O)CC(=O)N(C)C)cc1	-5.8
COc1cccc(N(C(=O)c2cccs2)c2nc3ccccc3s2)c1	-26.2
Cc1cc(O)c(C(C)C)cc1N=C1CSC(=O)N1	66.9*	HIV RNase H inh-2=?
O=C(Cc1ccc(-n2cnnn2)cc1)NC12CC3CC(CC(C3)C1)C2	10.5
CCOC(=O)c1c(Nc2nc(C)c(C(=O)NC)s2)sc(C)c1C	0.5
CCOc1ccc(N2C(=O)CC(Sc3nccc(C)n3)C2=O)cc1 (stereo unspecified)	-16.9
Cc1ccccc1N=C1NC(=O)CS1	-3.1
Cc1nc2sc3c(c2c(=O)o1)CC(C)(C)OC3	0.1
Cc1nn(CCc2nc(-c3ccco3)cs2)c2[nH]c(=O)cc(C(F)(F)F)c12	87.6*	HIV RNase H inh-2=68.6*
Cc1ccc(C)c(NC(=O)C2CC=CCC2C(=O)O)c1 (stereo unspecified)	1.4
O=c1oc2ccccc2n1Cc1ccccc1Cl	-88.1

Bioassay records (PubChem)
